Bioassay records as filed in PubChem.
The list is not random: actives were taken first. Their share in the collection is about 3.6%.
B2AR arrestin ag = beta-arrestin recruitment by human beta2-adrenergic receptor ligands; P07550; HTLA Tango cells, beta-arrestin recruitment, luciferase luminescence, 18 h; Potency, µM (titrated, usually from 46.1 µM), hits mostly activators; 44,000 tested, under 10 active;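 note: potency is the fitted concentration of half-maximal effect; 0% = DMSO and full agonism = EC100 isoproterenol or metaproterenol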
Target sequence (P07550 whole entry, looked up): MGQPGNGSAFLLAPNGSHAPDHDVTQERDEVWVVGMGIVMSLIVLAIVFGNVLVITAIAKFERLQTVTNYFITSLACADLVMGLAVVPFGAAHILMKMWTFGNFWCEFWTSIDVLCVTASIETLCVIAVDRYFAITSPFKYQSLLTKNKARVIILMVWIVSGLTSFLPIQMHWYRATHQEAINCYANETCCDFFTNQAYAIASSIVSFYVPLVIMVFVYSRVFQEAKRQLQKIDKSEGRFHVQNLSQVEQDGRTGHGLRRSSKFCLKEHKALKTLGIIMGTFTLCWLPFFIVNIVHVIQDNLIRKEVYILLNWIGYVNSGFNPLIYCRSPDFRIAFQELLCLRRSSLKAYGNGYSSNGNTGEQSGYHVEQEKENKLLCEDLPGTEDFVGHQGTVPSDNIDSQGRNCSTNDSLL
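Tango cell line, 1% FBS DMEM; cpd titration up to 46 microM; 18 hr, 37 degrees C, 5% CO2. Luciferin/ATP substrate mix added, 15 min RT, luminescence. %Activity, CRC fitting, curve-class categorization.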
GALC G270D up = galactocerebrosidase G270D activity enhancement, cell-based. Potency, µM (series often up to 57.5 µM), usual class: activators. 145M-Twi-hGALC-G270D cells, HMU-beta-Gal fluorescence, 48 h. hit rate 0.1% among 45,000; note: potency is the fitted concentration of half-maximal effect; 0% is about no effect; nearly all actives have a fitted effect of over 65% in size
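qHTS, 1536-well; 145M-Twi-hGALC-G270D cells (WT line also made) in DMEM/F12 + 10% FBS; compound incubation on live cells; HMU-β-gal 0.1 mM final, pH 5.2, NaTC; carbonate stop; fluorescence increase = enhanced residual activity.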
PTAP-TSG101 blk = TSG101-PTAP interaction inhibition, HIV-1 budding; Fluorescence polarization, FITC-PTAP peptide/Tsg101, 20 min; Potency, µM (titrated, usually from 115 µM), most hits filed as inhibitors; 44,000 tested, under 10 active; note: potency is the fitted concentration of half-maximal effect; 0% is about no effect
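FITC-labeled PTAP peptide (50 nM final) binding to Tsg101 binding domain (10 uM final) read by fluorescence polarization after 20 min at r.t. in HEPES pH 7.5 buffer. Actives by CRC class, <25 µM.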
GALK inh = inhibits human galactokinase | P51570 | recombinant GALK, Kinase-Glo ATP luminescence, 1 h | Potency, µM (series often up to 57.5 µM), without a hit: top-dose activity, negative = inhibition, hits mostly inhibitors | 44,000 tested, under 10 active | AID 1347072;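 note: plate controls were full GALK reaction for no effect and reaction lacking GALK for full effect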
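Compounds were pinned into ATP buffer, then GALK-galactose mix was added (final 5 nM enzyme, 35 uM ATP, 100 uM galactose, pH 8.0). After 1 h at room temperature, Kinase-Glo Plus was added and luminescence read.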
GPR32 ag = GPR32 (DRV1) agonism, beta-arrestin recruitment | O75388 | CHO-K1 GPR32 beta-arrestin PathHunter luminescence, 90 min; zero percent set by DMSO-only wells | activation, % at 76.9 µM | hit rate 2.5% among 48,000;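 active = activation of at least 60% and not above a set upper limit, about 1 call in 100 departs from these limits; inconclusive = activation of 40% to 60%, or above that upper limit; inactive = activation under 40%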; note: 0% is about no effect
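PathHunter beta-arrestin recruitment in CHO-K1 cells stably expressing ProLink-tagged GPR32. Cells were exposed to compound for 90 min at 37 C, then chemiluminescence was read after 1 h detection at ambient temperature; DMSO served as basal control.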
NTMT1 inhibitor = blocks human N-terminal methyltransferase 1 activity. NTMT1 MTase-Glo SAH luminescence, purified enzyme. Potency, µM (series often up to 114 µM), without a hit: at the top dose activity change, negative = inhibition, most hits filed as inhibitors. hit rate 2.5% among 59,000;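 note: potency is the fitted concentration of half-maximal effect; plate controls were DMSO vehicle for no effect and no enzyme for full effect; nearly all actives have a fitted effect of over 65% in size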
Target sequence (Q9BV86 whole entry, looked up): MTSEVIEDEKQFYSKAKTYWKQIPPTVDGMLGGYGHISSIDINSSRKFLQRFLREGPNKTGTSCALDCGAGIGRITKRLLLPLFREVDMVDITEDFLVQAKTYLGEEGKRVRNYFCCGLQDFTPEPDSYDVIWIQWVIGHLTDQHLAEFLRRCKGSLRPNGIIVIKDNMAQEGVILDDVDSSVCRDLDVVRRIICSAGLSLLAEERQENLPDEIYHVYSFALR
The depositor's hits bear a star; i = inactive; ? = inconclusive; / = no result shown; ! = not active in a repeat; [ ] = dose if it differs, or a comment. Unless noted, calls come from the whole dose curve; as a rule, active = well fitted curve in the direction sought with a large enough effect; inconclusive = small, poorly fitted or top-dose-only effect, or another doubt; inactive = no such curve, though single readings can be large; an effect the other way counts as inactive or inconclusive.

SMILES | B2AR arrestin ag | GALC G270D up | PTAP-TSG101 blk | GALK inh | GPR32 ag | NTMT1 inhibitor
O=C(NCCc1ccccc1)c1cc(Nc2ccccc2)nc2ccccc12 | i | i | i | -2% | 7 | -5%
COCCCNc1nc(NCc2ccccc2OC)c2cnn(C)c2n1 | i | i | i | -2% | 75* | ?
CCOc1ccc(CCNC(=O)c2cc3sccc3n2Cc2ccc(F)cc2F)cc1OCC | / | / | / | / | / | 18%
C=CC(=O)Nc1cc(Nc2ncc(Cl)c(-c3c[nH]c4ccccc34)n2)c(OC)cc1N(C)CCN(C)C | / | / | / | / | / | 20µM*
CCOc1ccccc1NC(=O)CSc1nc2ccccc2c2nc(CCn3cncc3C)nn12 | i | i | i | 1% | 97* | ?
COc1ccc(Nc2ncnc3c2nc2n3CCCCC2)cc1 | i | i | i | -3% | 77* | 1%
CN(C)c1ccc(Nc2c3ccc(NC(=O)CCN4CCCC4)cc3nc3cc(NC(=O)CCN4CCCC4)ccc23)cc1 | / | / | / | / | / | 6.3µM*
O=C(O)c1ccc(O)c2ncc(N3CCCN(CCc4cccc5ccccc45)CC3)cc12 | / | / | / | / | / | 38%[57.5 µM]
COc1ccc(CNC(=O)c2ccc(CS(=O)(=O)c3ccccc3OC)o2)cc1 | i | i | i | 0% | -5 | 12%
Cc1ccc(OCc2nc(-c3ccc(C(=O)NCCc4ccc(S(N)(=O)=O)cc4)cc3)oc2C)cc1 | i | i | i | 7% | 82* | -3%
Cc1ccc(NS(=O)(=O)c2ccc3c(c2)[C@H]2C=CC[C@H]2[C@@H](c2ccc(F)cc2)N3)cc1C | i | i | i | 3% | -19 | 16%
Cc1cccc(C)c1NC(=O)CN(C)S(=O)(=O)c1ccc2[nH]c3c(c2c1)CCCC3 | i | i | i | 1% | 62* | ?
C/C=C(\C)C(=O)OCC1OC(OC2OC(CO)C(O)C(O)C2O)C(O)C(O)C1O (stereo not drawn) | / | / | / | / | / | -8%[29.8 µM]
CN1CCN(C(=O)c2ccc3cc(CCNc4ncnc5ccc(C#N)cc45)ccc3c2)CC1 | / | / | / | / | / | -12%[57.5 µM]
COc1ccc(Nc2cc(C(=O)NCCCN(C)Cc3ccccc3)c3ccccc3n2)c(OC)c1 | i | i | i | 2% | 65* | ?
CCCC12CN3CC(C)(CN(C1)C3c1cn(C)c3ccccc13)C2=O (stereo not drawn) | i | i | i | -3% | 0 | -1%
CC1=C(C(=O)Nc2nccs2)C(c2ccccc2Br)N=C(Nc2nc3ccccc3o2)N1 (stereo not drawn) | / | / | / | / | / | 16%
CCOC(=O)C1CCCN(C(=O)Cn2c(=O)cc(C)c3c(C)nn(C)c32)C1 (stereo not drawn) | i | i | i | -2% | 81* | -6%
CCCn1c(=N)c(C(=O)NCC2CCCO2)cc2c(=O)n3cc(C)ccc3nc21 (stereo not drawn) | i | 13µM* | i | -1% | -8 | -4%
CN(C/C=C/C#CC(C)(C)C)Cc1cccc2ccccc12 | / | i | / | / | 95* | 20%[57.5 µM]
CN(CC=CC#CC(C)(C)C)Cc1cccc2ccccc12 | / | / | / | / | / | -23%[57.5 µM]
CCc1ccc(CN2CCc3nc(Nc4ccc5c(c4)OCCO5)ncc3C2)cc1 | i | i | i | 2% | -22 | 89µM*
Cc1ccc(OCCn2c(CCNC(=O)c3cccc(N)c3)nc3ccccc32)cc1 | / | / | / | / | / | 0%[57.5 µM]
CCOc1ccc(NC(=O)CN2CCN(S(=O)(=O)c3ccc(OC)cc3)CC2)cc1 | i | i | i | -1% | 11 | -22%
COc1cc(OC)cc(C(=O)Nc2cccc(-c3cn4cccnc4n3)c2)c1 | i | i | i | 3% | ? | -1%
SMILES | B2AR arrestin ag | GALC G270D up | PTAP-TSG101 blk | GALK inh | GPR32 ag | NTMT1 inhibitor
CC1=C(C(=O)n2ccc3ccccc32)C(c2ccccc2Br)N=C(Nc2nc3ccccc3o2)N1 (stereo not drawn) | / | / | / | / | / | 38%
C#Cc1cccc(Nc2nc3cc(C(=O)O)ccc3c3cncnc23)c1 | / | / | / | / | / | 25µM*
NC1CCC(Nc2nc(Nc3ccc(C(=O)N4CCCCC4)cc3)c3ncn(-c4cccc(F)c4)c3n2)CC1 (stereo not drawn) | / | / | / | / | / | 40µM*
O=C(O)[C@H]1O[C@H](Oc2cc3oc(-c4ccccc4)cc(=O)c3c(O)c2O)[C@H](O)[C@@H](O)[C@H]1O | / | / | / | / | / | -13%[57.5 µM]
O=C(CSc1nnc(-c2ccccc2Br)n1-c1ccccc1)c1ccc(F)cc1 | i | i | i | -1% | 60* | -18%
c1cncc(-c2ccc(CNc3nc(N4CCCC4)nc4ccccc34)cc2)c1 | / | / | / | / | / | 40µM*
CC(C)OC(=O)C(C(=O)OC(C)C)=C1SC=CS1 | / | i | / | / | 73* | ?
Cc1ccc(-n2[nH]c(C)c(N=Nc3cccc(-c4cccc(C(=O)O)c4)c3O)c2=O)cc1C | / | i | / | / | 30 | 35µM*!
COc1ccc(-c2c(C)c3ccc(O)c(CN4CCCC(C)C4)c3oc2=O)cc1OC (stereo not drawn) | i | 20µM* | i | 1% | -23 | -3%
COC(=O)c1ccc(=O)c2nc3/c(=C/O)c(O)cc(=O)c3[nH]c12 | / | / | / | / | / | 35µM*
Cc1cc(C)n2ncc(C(=O)Nc3ccc(Br)cc3)c2n1 | / | / | / | / | / | 11%[57.5 µM]
O=C(Nc1ccc2oc(-c3cccnc3)nc2c1)c1ccc(-c2ccc(OC(F)(F)F)cc2)o1 | i | i | i | 1% | 30 | 50µM*
Cc1cc(C)n2ncc(C(=O)Nc3ccc(C(F)(F)F)cc3)c2n1 | / | / | / | / | / | -2%
COc1ccc(OC)c(CNS(=O)(=O)c2ccc3[nH]c4c(c3c2)CCCCC4)c1 | i | i | i | -4% | 96* | ?
Cc1ccc(C(=O)NCC(c2cccs2)S(=O)(=O)c2cccs2)cc1C (stereo not drawn) | i | i | i | -2% | 14 | 2%
Cc1cc(C(=O)N2CCCCc3ccccc32)ccc1CNC(=O)N1CCC[C@H]1C(=O)N(C)C | / | / | / | / | / | -2%[57.5 µM]
O=C(c1cc(-c2cccc(Cl)c2)on1)N1CCCCC1 | i | / | i | 1% | 66* | /
CC1=C(/C=C/C(C)=C/C=C/C(C)=C/C(=O)Nc2ccc(O)cc2)C(C)(C)CCC1 | / | i | / | / | 84*! | 11%
Cc1ccccc1Nc1c(-c2ccc(Cl)s2)nc2cccc(C)n12 | i | i | i | 1% | 61* | 1%
CCCCN(CCCC)C(=O)c1cc2c(=O)n3cccc(C)c3nc2s1 | i | i | i | -2% | 28 | 3%
